Results with a measured potency or affinity are listed apart.

The source of these data is PubChem BioAssay AID485284 (NMMLSC, 2010).

A short description of this experiment: loss of vesicle association with mouse CD8+ T cells – mouse 2C CD8+ T cells, flow cytometry, dose response (AID 485284).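 Also: drosophila derived vesicles carrying Ld MHC with QL9 peptide plus B7-1 and ICAM-1; vesicle binding seen as anti-B7-1 PE fluorescence on CD8 gated cells.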 The settings on record: 2C mouse CD8+ T cell-exosome binding; at 45 µM (top of the series). For orientation: A flow cytometer gives signals particle by particle.
Regarding `COc1ccc(-c2cc(CNS(=O)(=O)c3ccc(NC(C)=O)cc3)on2)cc1`, the binding remaining, % of control was 101%. As for `Cc1cnc(C(=O)Nc2ccc(C)c(S(=O)(=O)N3CCCCC3)c2)cn1`, the binding remaining, % of control is 114%.

With `CCOC(=O)N1CCC(=NNc2ncc(C(F)(F)F)cc2Cl)CC1`, the binding remaining, % of control came out at 24.2%. With `COc1ccc(CC(=O)OCC(=O)N2CCN(S(=O)(=O)c3ccc(C)cc3C)CC2)cc1`, the binding remaining, % of control came to 102%.

On to `CCOC(=O)c1cn(CC)c2cc(Cl)c([N+](=O)[O-])cc2c1=O`, for which the binding remaining, % of control turned out to be 128%.

As to `CC(=O)Nc1ccc(S(=O)(=O)NC2CCSc3ccccc32)cc1` (stereo not drawn), the binding remaining, % of control turned out to be 273%.

`CCOc1ccc(NC(=O)CN(C)C(=O)c2ccc(N3CCOCC3)c([N+](=O)[O-])c2)cc1OCC`: the binding remaining, % of control is 134%. As for `CCCCN(C(=O)C1CCC1)c1c(N)n(CC(C)C)c(=O)[nH]c1=O`, the binding remaining, % of control worked out at 53.6%. The figure for `NC(=O)NC(=O)COC(=O)CN1C(=O)C2CCCCC2C1=O` (stereo not drawn) is 164%; for `O=C(CN1C(=O)NC2(CCCCCC2)C1=O)N1CCN(c2ccc(F)cc2)CC1` it is 110%; for `COc1cc(F)c(C2=CC(=O)C[C@H](c3ccc(F)cc3)C2)cc1F` it is 108%. Take `CCCc1nnc(NC(=O)c2ccc(S(=O)(=O)N(C)c3ccccc3OC)cc2)s1`: the binding remaining, % of control is 142%. For the compound `CC1CCCN(CC(=O)NC(=O)NC2CCCCC2)C1` (stereo not drawn), the binding remaining, % of control is 109%. In the case of `CC(C)(C)Nc1nc2nonc2nc1NC(C)(C)C` it was 147%.

As for `COc1ccc(NC(=O)Nc2c(O)ccc3ccccc23)cc1`, the binding remaining, % of control stood at 76.2%.

For the compound `CCOC(=O)C1CCN(C(=O)c2ccc(NC(=O)C3CCCO3)cc2)CC1` (stereo not drawn), the binding remaining, % of control worked out at 218%. Regarding `CSc1cccc(NC(=O)CCCn2c(=O)c3cccn3c3cccnc32)c1`, the binding remaining, % of control turned out to be 87.5%. `CCOC(=O)c1cnc(=O)[nH]c1C`: the binding remaining, % of control is 189%.

As to `CC(C)C(C(=O)NC1=NCCS1)c1ccc(Cl)cc1` (stereo not drawn), the binding remaining, % of control is 31.2%. In the case of `Cc1ccc(NC(=O)COC(=O)CCc2c[nH]c3ccccc23)c(C)c1` it was 138%. The figure for `CCCOc1ccc(C2=CC(=O)C[C@H](c3ccc(OC)cc3)C2)cc1` is 143%; for `CCOc1ccc(CCNC(=O)CCS(=O)(=O)c2ccc(C)cc2)cc1OCC` it is 94%.

Turning to `COc1cc(CNCc2cccnc2)ccc1OCC(=O)NC1CCCCC1`, the binding remaining, % of control turned out to be 128%. The figure for `Cn1c(=O)c2cc(S(=O)(=O)NCCC(=O)NC3CCCCCC3)ccc2n(C)c1=O` is 83.7%. The figure for `CN(CC(=O)Nc1cccc(F)c1)C(=O)c1ccc(S(=O)(=O)N2CCCC2)cc1` is 21.6%. The figure for `C=CCNC(=S)Nc1sc2c(c1C(N)=O)CCCC2` is 163%; for `Cc1noc(C)c1C(=O)OC(C)C(=O)N1CCc2ccccc21` (stereo not drawn) it is 96.2%; for `CC1=C/C(=C(\c2ccc(O)c(C)c2)c2ccccc2S(=O)(=O)O)C=CC1=O` it is 138%. On to `O=C(OCC(=O)N1CCN(C(=O)c2ccco2)CC1)c1ccccc1Cc1ccccc1`, for which the binding remaining, % of control stood at 73%. In the case of `CCOC(=O)c1ccc(NC(=O)CN2C(=O)NC3(CCCCCCC3)C2=O)cc1` it was 44.2%; in that of `Cc1cc(=O)oc2c3c(cc(OCC(=O)NCc4ccncc4)c12)OC(C)(C)CC3`, 119%; in that of `Cc1ccc(Cn2c([N+](=O)[O-])cnc2C)cc1`, 35%. In the case of `CCOc1ccc(CCNC(=O)c2cccc(-n3cnnn3)c2)cc1OCC` it was 164%.
